# Measured values from PubChem BioAssay.
# Target: Fibroblast growth factor 10 (Homo sapiens) (UniProt O15520)
# Assay: compounds binding fibroblast growth factor 10 – biochemical, small-molecule microarray, 635 nm fluorescence, primary screen (AID 1102)
# Details: FGF10 binding, fluorescence 635 nm, higher = more signal
# Chain of Fibroblast growth factor 10 (Homo sapiens) (O15520 whole entry, looked up): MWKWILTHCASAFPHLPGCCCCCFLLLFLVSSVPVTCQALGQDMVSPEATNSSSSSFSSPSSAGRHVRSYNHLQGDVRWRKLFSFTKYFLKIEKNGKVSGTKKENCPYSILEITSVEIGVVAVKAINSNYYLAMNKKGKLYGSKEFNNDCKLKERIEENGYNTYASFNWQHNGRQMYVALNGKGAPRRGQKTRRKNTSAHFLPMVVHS
row,Compound,composite z-score
1,CCOC(=O)NN=C1C[C@@H](O)[C@@H](O)[C@@H]2[C@@H]3C(=O)N(C[C@@H]4CCCO4)C(=O)[C@@H]3CC[C@@H]12,0.137
2,COC(=O)c1c(CC[C@@H](CO)NC(=O)N[C@H](Cc2ccccc2)Cn2cc(-c3ccccc3N)nn2)oc(C(C)=O)c1C(=O)OC,0.865
3,CC(CCN1CCc2nc(-c3ccccc3)c(-c3ccccc3)cc2C1)=NOC(C)CN1CCCCc2nc(C)c(C)cc21 (configuration not stated),0.593
4,CCCNC(=O)[C@@H]1c2ccccc2C(=O)N(Cc2ccccc2Cl)[C@H]1c1ccc(CO)cc1,0.619
5,COc1ccc(O[C@H]2C=C[C@@H](c3ccccc3)O[C@@H]2COC(=O)CCC(C)=NOCC[C@@H]2C=C[C@H](OC(C)=O)[C@@H](COC(C)=O)O2)cc1,-0.249
6,CC(C)OC(=O)C=C1C[C@@H](c2ccc(C#N)cc2)O[C@@H](c2ccc(C#N)cc2)O1,1.44
7,CCCC=C(CCC)[C@@H](NC(=O)c1ccc(-c2ccccc2)cc1)c1ccc(C(=O)OC)cc1,-0.316
8,CCCC[C@@H](O)C1=C(C)C[C@H]2C(=O)N(Cc3ccccc3)C(=O)[C@H]2[C@H]1CO,0.264
9,COCCNC(=O)OCC1CCCC2(CC(OC(=O)NCCc3ccc(F)cc3)CC(CCC(=O)N[C@@H](C)C(=O)OC)O2)O1 (some centres not stated),0.842
10,C[N+](C)(C)CCCCCCNC(=O)[C@@H]1C[C@@H]2C(=O)N3CCC[C@H]3C(=O)N2[C@@H]1c1cccc(OCCO)c1,-0.0327
11,CC(C)C[C@@H]1NC(=O)[C@H]2C[C@@H](C(=O)O)[C@@H](c3ccc(O)cc3)N2C1=O,0.0112
12,O=C1O[C@@H](c2ccccc2)[C@@H](c2ccccc2)N2[C@@H](c3ccccc3OCCO)[C@]3(C(=O)Nc4ccc(C#CCCO)cc43)[C@@H](C(=O)O)[C@H]12,0.608
13,CO[C@H]1COC(=O)[C@H](C)COC(=O)CC=C[C@@H](C)[C@H](OC)COC(=O)CC=C[C@@H]1C,0.207
14,C=CCC(OC(C)=O)[C@@H]1[C@@H](N(Cc2cc3ccccc3o2)C(=O)Cc2ccc(F)cc2)c2cc(OCCCO)ccc2N1C(=O)Cc1ccc(OC)cc1 (some centres not stated),0.0509
15,CO[C@@H]1COC(=O)[C@H](C)NC(=O)[C@@H](C)COC(=O)CCC[C@H]1C,0.721
16,CC(C)(C)OC(=O)CC[C@]1(C(N)=O)COC(c2ccc(OCCCO)cc2)=N1,1.34

# Test system: glycogen synthase kinase-3 (GSK3A per assay name; protocol says GSK3B)
# Assay: compounds binding glycogen synthase kinase-3 – biochemical, small-molecule microarray, 635 nm fluorescence, GSK3A, primary screen (AID 1103); also: the record names both GSK3A and GSK3B
# Details: fluorescence 635 nm, higher = more signal
row,Compound,composite z-score
1,CCOC(=O)[C@H](Cc1ccccc1)NC(=O)CCC1CC(OC(=O)NCc2ccc3c(c2)OCO3)CC2(CCCC(COC(=O)NCc3cccc(C(F)(F)F)c3)O2)O1 (some centres not stated),0.584
2,CC(=O)OC[C@H]1O[C@@H](ON=C[C@@H](C)[C@H](OCc2ccccc2)C(C)C)[C@H](OC(C)=O)[C@@H](OC(C)=O)[C@@H]1OC(C)=O,0.623
3,O=C1[C@H]2[C@H]3[C@H](O)[C@H](O)CC(=NOCc4ccccc4)[C@H]3CC[C@H]2C(=O)N1C[C@@H]1CCCO1,0.632
4,CO[C@@H]1COC(=O)[C@@H]2CCCN2C(=O)[C@@H](C)COC(=O)[C@H](COCc2ccccc2)NC(=O)CC=C[C@H]1C,0.575
5,C=C(/C(=C/C[C@H](OC(C)=O)c1ccc(OCCO)cc1)c1cnc2ccccc2c1)C(C)C,0.939
6,COC(=O)CC=C[C@@H](C)[C@H](OC)c1ccccc1Br,0.169
7,COc1ccccc1CN1C(=O)c2ccccc2[C@@H](C(=O)NCC(F)(F)F)[C@@H]1c1ccc(CO)cc1,0.715
8,O=C1[C@H]2[C@H]3[C@H](O)[C@H](O)CC(=NO[C@@H]4O[C@H](CO)[C@@H](O)[C@H](O)[C@H]4O)[C@H]3CC[C@H]2C(=O)N1C1CCCCC1,0.266
9,CC(C)=CCCC(C)=CCON=C1C[C@@H](O)[C@@H](O)[C@@H]2[C@@H]3C(=O)N(C[C@@H]4CCCO4)C(=O)[C@@H]3CC[C@@H]12,1.29
10,C=CC[C@@H]1C=C[C@H](ON=C2c3cc(OC)ccc3O[C@H](c3cccc(OC)c3)[C@H]2O)[C@@H](CO)O1,-0.325
11,CCc1cc2c(nc1CC)CCN(CCC(C)=NOC[C@@H](O)COCc1ccco1)C2,1.3
12,CCN1C(=O)[C@H]2[C@H]3[C@H](O)[C@H](O)CC(=NOC(C)CN4CCCCc5nc(C)c(C)cc54)[C@@H]3CC[C@H]2C1=O (some centres not stated),0.606
13,COCCOC(=O)N1C(=O)[C@@]2(c3cc(C#CC4(O)CCCCCC4)ccc31)[C@H](c1ccc(OCCO)cc1)N1[C@H](c3ccccc3)[C@H](c3ccccc3)OC(=O)[C@H]1[C@@H]2C(=O)NC[C@H](O)c1ccccc1,1.29
14,CC1CC/C=C\[C@H]2OC34C=CCN(C(C)C)C(=O)[C@H]3N(CCCO)C(=O)[C@@H]4C2C(=O)O1 (some centres not stated),-0.785
15,CCCNC(=O)OC[C@H]1O[C@H](CCON=CC[C@@H]2C=C[C@H](OC(C)=O)[C@@H](COC(C)=O)O2)C=C[C@@H]1Oc1ccc(OC)cc1,0.524
16,Cc1ccc(S[C@]2(C(=O)O)CC(=O)N(Cc3ccccc3)[C@@H]2c2ccc(CO)cc2I)cc1,-0.0099
17,CC(=O)C[C@H](O)[C@@H](NC(=O)OC(C)(C)C)C(C)C,-1.45
18,COC(=O)C1=CCC(c2cccc(Cl)c2)O1 (configuration not stated),-0.842

row,Compound,composite z-score
1,COCCCNC(=O)[C@@]1(CCS(=O)(=O)c2ccccc2)N=C(c2ccc(OCCCO)cc2)O[C@H]1c1ccccc1,1.29
2,O=C(NN=C1C[C@@H](O)[C@@H](O)[C@@H]2[C@@H]3C(=O)N(c4cccc(Oc5ccccc5)c4)C(=O)[C@@H]3CC[C@@H]12)OCc1ccccc1,-0.54
3,CCOC(=O)NN=C1C[C@@H](O)[C@@H](O)[C@@H]2[C@@H]3C(=O)N(C[C@@H]4CCCO4)C(=O)[C@@H]3CC[C@@H]12,0.197
4,COC(=O)c1c(CC[C@@H](CO)NC(=O)N[C@H](Cc2ccccc2)Cn2cc(-c3ccccc3N)nn2)oc(C(C)=O)c1C(=O)OC,0.355
5,CC(CCN1CCc2nc(-c3ccccc3)c(-c3ccccc3)cc2C1)=NOC(C)CN1CCCCc2nc(C)c(C)cc21 (configuration not stated),0.746
6,CCCNC(=O)[C@@H]1c2ccccc2C(=O)N(Cc2ccccc2Cl)[C@H]1c1ccc(CO)cc1,1.28
7,COc1ccc(O[C@H]2C=C[C@@H](c3ccccc3)O[C@@H]2COC(=O)CCC(C)=NOCC[C@@H]2C=C[C@H](OC(C)=O)[C@@H](COC(C)=O)O2)cc1,-0.362
8,CC(C)OC(=O)C=C1C[C@@H](c2ccc(C#N)cc2)O[C@@H](c2ccc(C#N)cc2)O1,1.29
9,CCCC=C(CCC)[C@@H](NC(=O)c1ccc(-c2ccccc2)cc1)c1ccc(C(=O)OC)cc1,0.472
10,CCCC[C@@H](O)C1=C(C)C[C@H]2C(=O)N(Cc3ccccc3)C(=O)[C@H]2[C@H]1CO,-0.0254
11,COCCNC(=O)OCC1CCCC2(CC(OC(=O)NCCc3ccc(F)cc3)CC(CCC(=O)N[C@@H](C)C(=O)OC)O2)O1 (some centres not stated),1.26
12,C[N+](C)(C)CCCCCCNC(=O)[C@@H]1C[C@@H]2C(=O)N3CCC[C@H]3C(=O)N2[C@@H]1c1cccc(OCCO)c1,0.586
13,CC(C)C[C@@H]1NC(=O)[C@H]2C[C@@H](C(=O)O)[C@@H](c3ccc(O)cc3)N2C1=O,0.141
14,O=C1O[C@@H](c2ccccc2)[C@@H](c2ccccc2)N2[C@@H](c3ccccc3OCCO)[C@]3(C(=O)Nc4ccc(C#CCCO)cc43)[C@@H](C(=O)O)[C@H]12,1.03
15,CO[C@H]1COC(=O)[C@H](C)COC(=O)CC=C[C@@H](C)[C@H](OC)COC(=O)CC=C[C@@H]1C,0.432
16,C=CCC(OC(C)=O)[C@@H]1[C@@H](N(Cc2cc3ccccc3o2)C(=O)Cc2ccc(F)cc2)c2cc(OCCCO)ccc2N1C(=O)Cc1ccc(OC)cc1 (some centres not stated),-1.17
17,CO[C@@H]1COC(=O)[C@H](C)NC(=O)[C@@H](C)COC(=O)CCC[C@H]1C,0.115
18,CC(C)(C)OC(=O)CC[C@]1(C(N)=O)COC(c2ccc(OCCCO)cc2)=N1,0.977
